This passage reports Potency results from PubChem BioAssay (Tox21).

Test [1] can be described thus: Nuclear factor erythroid 2-related factor 2/antioxidant responsive element (Nrf2/ARE) small molecule agonists: luciferase reporter gene qHTS assay in human keratinocytes (AID 1919969). Also: nearly all actives have a fitted effect of over 35% in size. Also: potency is read from the fitted curve at half-maximal effect. Background: A reporter such as luciferase makes a cellular process visible.
Test [2] deals with Gonadotropin-releasing hormone receptor (Homo sapiens) (UniProt P30968). The test can be described thus: Human gonadotropin-releasing hormone receptor (GnRHR) small molecule agonists, calcium flux assay in GnRHR-HEK293 cells (AID 1920063). Also: nearly all actives have a fitted effect of over 35% in size. Also: potency is read from the fitted curve at half-maximal effect. The essentials: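 Cells: HEK293 stably expressing human GnRHR. Steps: overnight (18 h) culture, 1 h calcium dye loading at 37 C, compound addition, kinetic fluorescence read at 480/540 nm. Each compound tested at 15 concentrations in triplicate.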
(Calcium flux is commonly read through the fluorescence of an indicator in the cells.)

Test [3] can be described thus: G protein-coupled receptor (GPCR) small molecule agonists, calcium flux assay: HEK293 wild type cell line counter screen (AID 1920065). The essentials:
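Counter-screen of the Tox21 10K library for non-specific calcium release: dye-loaded cells received compounds in DMSO and were monitored by kinetic fluorescence (480/540 nm, 3 min). Fifteen concentrations, run in triplicate.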

A short description of test [4]: p53 small molecule agonists, cell-based qHTS assay with human liver microsomes (AID 1963577). The essentials:
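Cells carrying a p53-responsive bla reporter were rested 5 h (37 C, 5% CO2) before compound transfer. Human liver microsomes plus NADPH, 0.5 mg/mL final apiece, supplied metabolism during the 16 h 37 C exposure.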

Test [5] is described as follows: p53 small molecule agonists, cell-based qHTS assay with rat liver microsomes (AID 1963578). In short, it runs like this: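 Fluorescence from a beta-lactamase reporter under a p53 response element was measured after cells had been incubated 16 h at 37 C with test compound and rat liver microsomes plus NADPH (0.5 mg/mL final each).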
Background: qHTS replaces the single test concentration by a dilution series.

The target in test [6] is 5-hydroxytryptamine receptor 2A (Homo sapiens) (UniProt P28223). Nature of the test: 5-hydroxytryptamine receptor 2A (HTR2A) small molecule agonists, cell-based qHTS assay (AID 1963587). Also: nearly all actives have a fitted effect of over 30% in size. Also: potency is read from the fitted curve at half-maximal effect. In short, it runs like this: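 HTR2A-CHO cells, plated 18 h at 37 C/5% CO2, dye-loaded 1 h at 37 C; compounds in DMSO added by pin tool (agonist mode). Intracellular calcium flux read as kinetic fluorescence on FDSS over 2 min at 1 s intervals.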

The target in test [7] is Muscarinic acetylcholine receptor M1 (Homo sapiens) (UniProt P11229). The test can be described thus: Cholinergic receptor muscarinic 1 (CHRM1) small molecule antagonists, cell-based qHTS assay (AID 1963588). Also: nearly all actives have a fitted effect of over 40% in size. In short, it runs like this:
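CHRM1-CHO calcium-flux assay, antagonist mode. Cells were seeded 18 h, dye-loaded 1 h at 37 C and given compound for 5 min at RT, then acetylcholine was added at 50nM. FDSS fluorescence was read 3 min; 15 concentrations, three runs.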

For test [8] the target is unchanged. Nature of the test: Cholinergic receptor muscarinic 1 (CHRM1) small molecule agonists, cell-based qHTS assay (AID 1963589). Also: nearly all actives have a fitted effect of over 35% in size. In short, it runs like this:
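Agonist-mode qHTS in CHO cells stably carrying human muscarinic M1. Intracellular calcium is tracked by fluorescence every second after compound transfer; each compound runs at 15 concentrations in three independent runs.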

Test [9] has as its target Beta-2 adrenergic receptor (Homo sapiens) (UniProt P07550). Nature of the test: Adrenergic beta2 receptor (ADRB2) small molecule antagonists, cell-based qHTS assay (AID 1963592). Also: series mostly up to about 92 µM; nearly all actives have a fitted effect of over 50% in size. In short, it runs like this: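 Cells (CHO, stable ADRB2 overexpression) incubated 18-20hr at 37C; compounds added from DMSO; agonist mix (1nM isoproterenol, 100uM IBMX, 25uM Ro-20-1724) added; 0.5hr RT; d2-cAMP and anti-cAMP-cryptate added; 1hr RT; 665/615 nm read.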

The target is the same in test [10]. Nature of the test: Adrenergic beta2 receptor (ADRB2) small molecule agonists, cell-based qHTS assay (AID 1963593).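 Also: CHO cells stably overexpressing human ADRB2.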 In short, it runs like this:
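CHO cells stably over-expressing ADRB2 were plated overnight at 37C, then dosed with compounds plus a stimulation mix containing 100uM IBMX and 25uM Ro-20-1724 for 0.5hr at room temperature. cAMP was measured by HTRF competition, 1hr.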

Test [11] addresses KiSS-1 receptor (Homo sapiens) (UniProt Q969F8). The test can be described thus: Human kisspeptin (KISS1R) small molecule agonists, calcium flux assay in KISS1R-HEK293 cells (AID 1920064; active = well fitted activation curve with a large enough effect in the repeat runs; also: potency is read from the fitted curve at half-maximal effect). In short, it runs like this: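 Cells plated and incubated 18 h; dye added, 1 h at 37 C; compounds in DMSO pinned in; signal read at 480/540 nm every second for 3 min. Each compound tested at 15 concentrations in triplicate.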

Test [12] can be described thus: p53 small molecule agonists, cell-based qHTS assay with rat liver microsomes: qHTS cell viability counter screen (AID 1963580). Also: nearly all actives have a fitted effect of over 45% in size. The essentials:
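p53RE-bla HCT-116 cells (4,000/well) rested 5 h at 37 C, then given Tox21 compounds in DMSO with rat liver microsomes (0.5 mg/mL final) plus NADPH (0.5 mg/mL final) for 16 h at 37 C. Viability read by CellTiter-Glo luminescence after 30 min at room temperature.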

The nature of test [13]: p53 small molecule agonists, cell-based qHTS assay: qHTS cell viability counter screen (AID 1963581). Also: nearly all actives have a fitted effect of over 45% in size. Also: potency is read from the fitted curve at half-maximal effect. The essentials: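 Cells: HCT-116 with p53 response element-driven beta-lactamase. Treatment: 16 h, 37 C, compounds in DMSO. Read: CellTiter-Glo luminescence after 30 min RT.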
The nature of test [14]: cAMP Responsive Elements (CRE) small molecule antagonists, cell-based qHTS assay (AID 1963591; active = well fitted inhibition curve with a large enough effect in the signal ratio in the repeat runs, not every such curve was filed as active; the % refers to the signal ratio). The essentials: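 Antagonist mode: test compounds are co-incubated with the adenylyl cyclase activator NKH477 (0.25 uM final) on CRE-bla HEK293T cells for 3 h at 37 °C, followed by LiveBLAzer substrate loading.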
The target in test [15] is D(2) dopamine receptor (Homo sapiens) (UniProt P14416). Nature of the test: Dopamine D2 receptor (DRD2) small molecule agonists, cell-based qHTS assay (AID 1963594). Also: nearly all actives have a fitted effect of over 35% in size. In short, it runs like this: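 HEK293 cells stably expressing DRD2 were cultured 24 h at 37 C, then given Ro20-1724 (0.1 mM final) and compounds for 10 min at room temperature. NKH477 (200nM) was then added for 30 min. cAMP was read by HTRF.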

In test [16] the target is 5-hydroxytryptamine receptor 2A (Homo sapiens) (UniProt P28223). Nature of the test: 5-hydroxytryptamine receptor 2A (HTR2A) small molecule antagonists, cell-based qHTS assay (AID 1963586). Also: nearly all actives have a fitted effect of over 45% in size. Also: potency is read from the fitted curve at half-maximal effect. In short, it runs like this:
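Antagonist-mode intracellular calcium assay: DOI (4 nM) added after 5 min compound pre-incubation at room temperature to dye-loaded HTR2A-CHO cells. Fluorescence followed for 3 min, sampled every second.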

Test [17] is described as follows: cAMP Responsive Elements (CRE) small molecule agonists, cell-based qHTS assay (AID 1963590). The essentials:
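Agonist mode qHTS in CRE-bla HEK 293T cells: compounds dosed from DMSO for 3 h at 37 C/5% CO2, followed by LiveBLAzer B/G FRET substrate for 2 h at room temperature.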

For test [18], the target named is D(2) dopamine receptor (Homo sapiens) (UniProt P14416). Nature of the test: Dopamine D2 receptor (DRD2) small molecule antagonists, cell-based qHTS assay (AID 1963595; active = well fitted inhibition curve with a large enough effect in the signal ratio in the repeat runs, with a control signal flat; the % refers to the signal ratio). The essentials:
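Antagonist mode in DRD2-HEK293 cells: after compound addition with 0.1 mM Ro20-1724, cells received quinpirole (12 nM) and NKH477 (200 nM) for 30 min at room temperature; HTRF cAMP read after 1 h detection.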

Test [19] can be described thus: p53 small molecule agonists, cell-based qHTS assay with human liver microsomes: qHTS cell viability counter screen (AID 1963579). Also: nearly all actives have a fitted effect of over 45% in size. In short, it runs like this: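 Seed p53RE-bla cells at 4,000 per well; incubate 5 h at 37 C; add compound, human liver microsomes and NADPH; incubate 16 h at 37 C; add CellTiter-Glo; after 30 min at room temperature, read luminescence.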

Test [20] is described as follows: p53 small molecule agonists, cell-based qHTS assay (AID 1963582; active = well fitted activation curve with a large enough effect in the signal ratio in the repeat runs, not every such curve was filed as active; the % refers to the signal ratio). In short, it runs like this: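 Quantitative HTS in p53RE-bla cells: after a 5 h settling period, compounds delivered in DMSO were left on cells for 16 h at 37 C, and reporter induction was measured as fluorescence following 2 h substrate loading.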

Structures are written as SMILES. Records with an inconclusive call do not appear. Calls of active or inactive are those of the source. Unless noted, calls follow the shape of the full dose curve.

Muscarinic acetylcholine receptor M1 (Homo sapiens), sequence (P11229 whole entry, looked up): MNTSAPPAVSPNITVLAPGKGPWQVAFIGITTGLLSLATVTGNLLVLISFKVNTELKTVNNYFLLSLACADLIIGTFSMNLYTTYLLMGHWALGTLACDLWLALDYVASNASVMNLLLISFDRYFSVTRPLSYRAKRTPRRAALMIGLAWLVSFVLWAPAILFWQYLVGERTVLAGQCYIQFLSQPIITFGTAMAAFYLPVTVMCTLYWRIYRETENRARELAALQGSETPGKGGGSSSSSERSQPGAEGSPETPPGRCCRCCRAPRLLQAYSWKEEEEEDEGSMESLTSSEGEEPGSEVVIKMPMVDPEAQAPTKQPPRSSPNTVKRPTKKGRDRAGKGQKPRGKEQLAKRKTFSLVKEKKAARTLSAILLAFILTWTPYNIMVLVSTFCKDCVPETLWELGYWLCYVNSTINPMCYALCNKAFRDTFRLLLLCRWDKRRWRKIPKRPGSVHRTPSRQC
Beta-2 adrenergic receptor (Homo sapiens), sequence (P07550 whole entry, looked up): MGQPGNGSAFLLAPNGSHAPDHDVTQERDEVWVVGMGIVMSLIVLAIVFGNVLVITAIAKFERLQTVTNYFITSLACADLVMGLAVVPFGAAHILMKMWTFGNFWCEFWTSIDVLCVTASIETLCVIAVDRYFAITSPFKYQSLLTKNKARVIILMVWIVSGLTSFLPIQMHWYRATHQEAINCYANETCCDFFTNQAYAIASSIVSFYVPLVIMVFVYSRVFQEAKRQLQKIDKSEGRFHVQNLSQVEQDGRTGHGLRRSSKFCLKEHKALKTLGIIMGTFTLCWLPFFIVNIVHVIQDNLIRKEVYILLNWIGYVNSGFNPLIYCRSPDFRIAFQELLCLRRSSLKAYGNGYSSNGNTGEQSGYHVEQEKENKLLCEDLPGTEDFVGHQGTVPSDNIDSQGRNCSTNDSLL
Gonadotropin-releasing hormone receptor (Homo sapiens), sequence (P30968 whole entry, looked up): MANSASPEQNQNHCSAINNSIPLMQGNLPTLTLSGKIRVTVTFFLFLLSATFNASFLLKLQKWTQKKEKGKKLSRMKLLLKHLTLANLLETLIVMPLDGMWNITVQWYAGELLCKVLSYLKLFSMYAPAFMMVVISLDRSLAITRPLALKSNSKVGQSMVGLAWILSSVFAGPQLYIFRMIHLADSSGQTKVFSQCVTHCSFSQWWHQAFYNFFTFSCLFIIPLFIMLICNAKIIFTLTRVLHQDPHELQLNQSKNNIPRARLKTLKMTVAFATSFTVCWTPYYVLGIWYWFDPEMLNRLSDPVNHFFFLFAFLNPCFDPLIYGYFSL
5-hydroxytryptamine receptor 2A (Homo sapiens), sequence (P28223 whole entry, looked up): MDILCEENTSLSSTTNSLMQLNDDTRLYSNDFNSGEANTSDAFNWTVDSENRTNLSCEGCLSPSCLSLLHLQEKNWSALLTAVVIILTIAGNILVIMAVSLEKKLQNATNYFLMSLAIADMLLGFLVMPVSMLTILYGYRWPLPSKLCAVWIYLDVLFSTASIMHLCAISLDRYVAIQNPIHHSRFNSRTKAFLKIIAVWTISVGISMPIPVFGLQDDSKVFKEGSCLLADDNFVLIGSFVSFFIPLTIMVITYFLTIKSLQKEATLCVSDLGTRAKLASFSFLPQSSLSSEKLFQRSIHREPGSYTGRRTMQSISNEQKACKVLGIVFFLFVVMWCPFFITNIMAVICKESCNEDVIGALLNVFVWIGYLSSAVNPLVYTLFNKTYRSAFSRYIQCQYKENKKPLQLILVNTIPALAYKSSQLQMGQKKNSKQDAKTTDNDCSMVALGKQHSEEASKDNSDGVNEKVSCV
KiSS-1 receptor (Homo sapiens), sequence (Q969F8 whole entry, looked up): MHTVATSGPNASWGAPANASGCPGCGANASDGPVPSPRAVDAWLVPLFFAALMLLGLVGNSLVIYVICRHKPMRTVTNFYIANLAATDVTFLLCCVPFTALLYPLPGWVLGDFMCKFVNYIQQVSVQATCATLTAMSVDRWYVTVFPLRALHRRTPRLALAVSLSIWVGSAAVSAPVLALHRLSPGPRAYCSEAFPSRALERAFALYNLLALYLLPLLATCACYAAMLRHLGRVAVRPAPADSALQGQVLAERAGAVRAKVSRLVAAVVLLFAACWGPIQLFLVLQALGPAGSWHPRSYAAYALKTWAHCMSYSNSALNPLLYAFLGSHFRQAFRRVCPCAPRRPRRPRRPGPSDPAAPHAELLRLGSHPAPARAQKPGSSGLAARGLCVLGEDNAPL
D(2) dopamine receptor (Homo sapiens), sequence (P14416 whole entry, looked up): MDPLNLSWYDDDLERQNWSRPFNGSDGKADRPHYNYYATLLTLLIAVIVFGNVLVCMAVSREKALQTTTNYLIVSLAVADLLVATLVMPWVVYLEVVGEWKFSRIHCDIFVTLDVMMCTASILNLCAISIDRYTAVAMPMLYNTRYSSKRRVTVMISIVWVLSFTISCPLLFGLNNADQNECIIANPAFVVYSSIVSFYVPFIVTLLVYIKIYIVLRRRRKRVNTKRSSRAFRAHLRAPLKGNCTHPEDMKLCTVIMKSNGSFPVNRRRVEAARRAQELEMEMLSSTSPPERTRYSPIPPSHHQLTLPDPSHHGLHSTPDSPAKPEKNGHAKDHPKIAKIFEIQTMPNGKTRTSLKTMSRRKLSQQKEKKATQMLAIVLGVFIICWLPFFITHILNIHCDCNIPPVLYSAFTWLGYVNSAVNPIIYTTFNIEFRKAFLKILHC

Consider `CCc1nn(C)c(C(=O)NCc2ccc(C(C)(C)C)cc2)c1Cl`, for which the Potency entry in test [1], in test [2], in test [3], in test [4], in test [5] and in test [6] was “inactive” in each case. For the same compound, the Potency result in test [7], in test [8], in [9] and in [10] was “inactive” each time.
Regarding `O=C(N[C@@H]1N=C(c2ccccc2F)c2cccc3c2N(CC3)C1=O)c1cc2ccccc2[nH]1`, the Potency entry in [1], in [5], in [12], in test [13], in test [7] and in test [8] was “inactive” throughout. Besides, the Potency result in [14], in test [9], in test [10] and in test [15] was “inactive” throughout. Further, the values for the Potency in [2], in test [11] and in test [6] were 4.25 µM (active), 15.1 µM (active) and 13.4 µM (active), respectively.
Take `COc1ncc(F)c2nc(S(=O)(=O)Nc3c(F)cccc3F)nn12`: the Potency result in test [1], in test [2], in [11], in test [12], in test [13] and in [16] was “inactive” each time. For the same compound, the Potency entry in test [6], in [7], in test [8], in test [17], in test [14] and in test [9] was “inactive” throughout. Moreover, the Potency entry in test [10], in test [15] and in test [18] was “inactive” each time.
On to `C[C@]12CC[C@H](O)C[C@H]1CC[C@@H]1[C@@H]2C[C@@H](O)[C@]2(C)[C@@H](C3=CC(=O)OC3)CC[C@]12O`, for which the Potency in test [1] is 3.44 µM (active); in test [13], 1.82 µM (active). In addition, the Potency result in test [2], in test [11], in [4], in [5], in [16] and in [6] was “inactive” in each case. For the same compound, the Potency entry in [8], in [15] and in test [18] was “inactive” each time.
As to `CCOP(=O)(OCC)Oc1nc(Cl)c(Cl)cc1Cl`, the Potency entry in [1], in test [2], in [11], in [3], in test [19] and in [12] was “inactive” throughout. The Potency entry in [13], in test [16], in test [6], in test [7], in [8] and in test [15] was “inactive” throughout. The Potency entry in test [18] is “inactive”.
Regarding `COP(=S)(OC)Oc1ccc([N+](=O)[O-])cc1Cl`, the Potency entry in test [1], in test [2], in test [11], in [3], in test [19] and in test [13] was “inactive” each time. The Potency result in test [20], in test [16], in test [6], in test [7], in test [8] and in test [17] was “inactive” throughout. For the same compound, the Potency result in test [14], in test [9], in [15] and in test [18] was “inactive” in each case.
As for `c1cc2ccc3cccc4ccc(c1)c2c34`, the Potency result in test [1], in test [2], in [11], in test [3], in test [16] and in test [6] was “inactive” throughout. Besides, the Potency result in test [7] was “inactive”.
`CC[C@H]1C[C@@H]2C[C@H]3c4[nH]c5ccc(OC)cc5c4CCN(C2)[C@@H]13`: the figures for the Potency in test [1] and in [16] were 67.4 µM (active) and 0.293 µM (active), respectively. The Potency entry in test [2], in test [3], in test [4], in [5], in [19] and in [12] was “inactive” throughout. For the same compound, the Potency result in [20], in test [6], in test [8] and in test [18] was “inactive” in each case.
